{"source": "PubChem BioAssay AID435022", "about": "(Sanford-Burnham Center for Chemical Genomics, 2010)", "note": "Hit rate of the full screen: of about 330,000 compounds, about 1,100 (0.33%) were called active. The entries come from a sample that favours actives as a whole. Values without a mark were called inactive. Rule as the data show it: active = inhibition above about 35%; inactive = the rest.", "data": [{"assay": "lowers stimulated NF-kB luciferase signal in 697 B cells – cell-based, luminescence, uHTS, B-cell NF-kB inhibitor project, primary screen (AID 435022)", "settings": "697 B-cell NF-kB luciferase reporter, PMA/ionomycin, 16 h; at 4 µM; active compounds read high", "values": [{"compound": "CCCCCCCCCCCCn1ccc(=N)cc1", "inhibition": "90.6% (active)"}, {"compound": "CN1C2C=C(N(C(=O)c3ccc(Cl)cc3)c3ccccc3)CC1CC2", "note": "(stereo not given)", "inhibition": "-2.33%"}, {"compound": "COC(=O)COc1cc(C)cc2oc(=O)c3c(c12)CCCC3", "inhibition": "13.3%"}, {"compound": "COc1cc(-n2c(=S)[nH]c3ccc(C)cc3c2=O)c(Cl)cc1Cl", "inhibition": "-21.6%"}, {"compound": "CCOc1ccc(C2SCC(=O)Nc3c2c(C)nn3C2CCOC(C)(C)C2)cc1", "note": "(stereo not given)", "inhibition": "24.3%"}]}]}
